Among the data in the supplement of paper PMC10849652 are log2 fold change values, retold here.

Of roughly 7,900 targets only a part is listed; those with a hit were picked by preference. About 0.6% of all pairs of compound and target were hits. Values without a mark were called inactive.

Holding throughout (test): log2 fold change, soluble protein after heating vs DMSO (PISA); higher = thermal stabilisation; K562 cells, 10 uM, 30 min; active = over 0.2 and 3.5 SD of the protein, either way, in both replicates (recomputed)
Compound in assay [1]: COC1=CC=C(C=C1)CN2C=CC3=C2C=C(C=C3)C(=O)NO
The method, boiled down:
(§1)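 Aliquots of K562 cells (2×10^6 cells/mL) treated with 10 μM compound for 30 min were heated for 3 min over 48°C-58°C. After pooling and extraction in PBS with 0.5% NP-40 at 4°C, soluble protein from a 21,000xg, 90 min spin was quantified by TMTpro 16plex LC-MS/MS with channel sums equalised. Thermal stability is expressed against control samples, from duplicates, as a log2 fold change.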

Compound in another assay: CON(C)C(=O)N1N=C(c2cc(F)ccc2F)S[C@@]1(CCCN)c1ccccc1 [filanesib]
The method, boiled down:
as §1

Compound in the next assay: CO[C@H]1C[C@@H]2CC[C@@H](C)[C@@](O)(O2)C(=O)C(=O)N2CCCC[C@H]2C(=O)O[C@H]([C@H](C)C[C@@H]2CC[C@H](n3cnnn3)[C@H](OC)C2)CC(=O)[C@H](C)/C=C(\C)[C@@H](O)[C@@H](OC)C(=O)[C@H](C)C[C@H](C)/C=C/C=C/C=C/1C [zotarolimus]
The method, boiled down:
as §1

Compound in a further assay: COc1cc(C(=O)O)ccc1NC(=O)[C@@H]1N[C@@H](CC(C)(C)C)[C@](C#N)(c2ccc(Cl)cc2F)[C@H]1c1cccc(Cl)c1F [idasanutlin]
The method, boiled down: as §1

Compound in another assay: COc1cc(Nc2ncc3c(n2)-c2ccc(Cl)cc2C(c2c(F)cccc2OC)=NC3)ccc1C(=O)O [alisertib]
The method, boiled down: as §1

Compound in assay [2]: COc1cc2nc(-c3cc(F)ccc3O)nc(N[C@@H]3CNC[C@H]3C(C)(C)O)c2cc1OC
The procedure, abridged:
as §1

Compound in the next assay: COc1cc2ncnc(Nc3ccc(F)c(Cl)c3)c2cc1OCCCN1CCOCC1 [gefitinib]
The method, boiled down:
as §1

Compound in assay [3]: COc1cccc2cc(-c3nc([C@H]4CC[C@H](C(=O)O)CC4)n4ncnc(N)c34)[nH]c12
The method, boiled down:
as §1

Compound in the next assay: CS(=O)(=O)CCNCc1ccc(-c2ccc3ncnc(Nc4ccc(OCc5cccc(F)c5)c(Cl)c4)c3c2)o1 [lapatinib]
The procedure, abridged:
as §1

Compound in a further assay: CS(=O)(=O)N1CCN(Cc2cc3nc(-c4cccc5[nH]ncc45)nc(N4CCOCC4)c3s2)CC1 [pictilisib]
The procedure, abridged:
as §1

Chain of UniProt P51665 (P51665 whole entry, looked up): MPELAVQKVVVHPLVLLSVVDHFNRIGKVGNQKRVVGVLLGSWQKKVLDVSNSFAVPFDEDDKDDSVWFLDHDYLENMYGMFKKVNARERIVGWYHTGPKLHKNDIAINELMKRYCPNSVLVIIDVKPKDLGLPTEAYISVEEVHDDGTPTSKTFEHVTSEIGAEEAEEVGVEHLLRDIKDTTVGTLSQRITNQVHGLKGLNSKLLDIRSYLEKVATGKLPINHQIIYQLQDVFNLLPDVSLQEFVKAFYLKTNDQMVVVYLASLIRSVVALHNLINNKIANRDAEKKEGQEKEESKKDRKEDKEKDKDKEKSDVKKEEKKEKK
Chain of UniProt O95997 (O95997 whole entry, looked up): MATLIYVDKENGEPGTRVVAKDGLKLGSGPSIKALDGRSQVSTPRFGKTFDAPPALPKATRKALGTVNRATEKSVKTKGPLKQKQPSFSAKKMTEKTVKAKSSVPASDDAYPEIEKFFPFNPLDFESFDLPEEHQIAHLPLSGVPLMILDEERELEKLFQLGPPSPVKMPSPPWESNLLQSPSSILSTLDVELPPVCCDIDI
Chain of UniProt Q9Y2I7 (Q9Y2I7 whole entry, looked up): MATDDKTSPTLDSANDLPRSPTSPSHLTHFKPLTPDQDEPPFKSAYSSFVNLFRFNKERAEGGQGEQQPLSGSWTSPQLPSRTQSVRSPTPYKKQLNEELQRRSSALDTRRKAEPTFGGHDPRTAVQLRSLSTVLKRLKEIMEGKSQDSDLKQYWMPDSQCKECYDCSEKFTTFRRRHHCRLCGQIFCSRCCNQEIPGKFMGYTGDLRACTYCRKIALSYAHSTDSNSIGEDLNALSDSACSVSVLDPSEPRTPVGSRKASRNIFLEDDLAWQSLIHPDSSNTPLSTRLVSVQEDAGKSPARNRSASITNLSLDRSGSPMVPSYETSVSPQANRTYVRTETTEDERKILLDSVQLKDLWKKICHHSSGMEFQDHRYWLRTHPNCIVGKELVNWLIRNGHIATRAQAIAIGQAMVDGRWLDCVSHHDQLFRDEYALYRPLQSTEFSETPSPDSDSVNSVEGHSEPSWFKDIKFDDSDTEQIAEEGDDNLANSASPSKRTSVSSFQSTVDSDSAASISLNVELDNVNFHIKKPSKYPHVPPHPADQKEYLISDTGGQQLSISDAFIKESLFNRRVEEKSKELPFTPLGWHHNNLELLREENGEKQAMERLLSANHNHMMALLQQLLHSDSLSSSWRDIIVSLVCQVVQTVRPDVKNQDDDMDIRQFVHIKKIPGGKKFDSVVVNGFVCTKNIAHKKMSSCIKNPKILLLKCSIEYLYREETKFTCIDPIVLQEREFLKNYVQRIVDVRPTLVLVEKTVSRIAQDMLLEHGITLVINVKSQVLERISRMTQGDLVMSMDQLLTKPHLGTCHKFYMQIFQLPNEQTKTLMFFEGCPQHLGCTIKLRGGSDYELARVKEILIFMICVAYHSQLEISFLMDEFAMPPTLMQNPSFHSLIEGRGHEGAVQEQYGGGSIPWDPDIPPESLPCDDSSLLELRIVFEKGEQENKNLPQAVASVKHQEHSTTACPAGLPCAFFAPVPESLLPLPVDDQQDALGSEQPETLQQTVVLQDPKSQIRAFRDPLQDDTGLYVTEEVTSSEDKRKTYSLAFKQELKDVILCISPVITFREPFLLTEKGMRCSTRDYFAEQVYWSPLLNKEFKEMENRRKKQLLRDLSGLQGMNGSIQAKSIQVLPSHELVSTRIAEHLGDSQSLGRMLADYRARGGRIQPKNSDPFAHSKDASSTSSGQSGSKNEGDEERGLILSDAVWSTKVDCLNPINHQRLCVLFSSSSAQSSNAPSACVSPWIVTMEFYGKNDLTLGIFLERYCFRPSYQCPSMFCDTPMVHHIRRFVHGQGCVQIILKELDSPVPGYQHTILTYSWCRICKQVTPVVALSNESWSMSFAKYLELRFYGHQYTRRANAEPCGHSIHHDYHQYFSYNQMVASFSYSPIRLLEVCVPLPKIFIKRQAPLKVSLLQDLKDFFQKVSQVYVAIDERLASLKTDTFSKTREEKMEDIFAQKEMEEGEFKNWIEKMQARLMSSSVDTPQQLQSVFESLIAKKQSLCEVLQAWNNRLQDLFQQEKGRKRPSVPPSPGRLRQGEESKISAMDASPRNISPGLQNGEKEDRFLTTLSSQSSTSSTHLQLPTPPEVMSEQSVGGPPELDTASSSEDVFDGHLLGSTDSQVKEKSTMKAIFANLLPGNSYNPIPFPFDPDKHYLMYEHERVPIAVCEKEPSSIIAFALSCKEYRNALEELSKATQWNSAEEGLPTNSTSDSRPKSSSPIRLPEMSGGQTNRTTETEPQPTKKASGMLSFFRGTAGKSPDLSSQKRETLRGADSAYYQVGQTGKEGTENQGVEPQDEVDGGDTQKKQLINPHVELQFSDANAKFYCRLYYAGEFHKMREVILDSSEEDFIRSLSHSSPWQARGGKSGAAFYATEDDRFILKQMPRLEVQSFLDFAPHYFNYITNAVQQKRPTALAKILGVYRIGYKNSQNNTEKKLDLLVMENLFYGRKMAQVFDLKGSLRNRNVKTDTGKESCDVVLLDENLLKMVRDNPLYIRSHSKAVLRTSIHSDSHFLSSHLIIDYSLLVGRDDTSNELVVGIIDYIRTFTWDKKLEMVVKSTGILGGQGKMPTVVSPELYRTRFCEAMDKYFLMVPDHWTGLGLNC
Chain of UniProt Q8NAV1 (Q8NAV1 whole entry, looked up): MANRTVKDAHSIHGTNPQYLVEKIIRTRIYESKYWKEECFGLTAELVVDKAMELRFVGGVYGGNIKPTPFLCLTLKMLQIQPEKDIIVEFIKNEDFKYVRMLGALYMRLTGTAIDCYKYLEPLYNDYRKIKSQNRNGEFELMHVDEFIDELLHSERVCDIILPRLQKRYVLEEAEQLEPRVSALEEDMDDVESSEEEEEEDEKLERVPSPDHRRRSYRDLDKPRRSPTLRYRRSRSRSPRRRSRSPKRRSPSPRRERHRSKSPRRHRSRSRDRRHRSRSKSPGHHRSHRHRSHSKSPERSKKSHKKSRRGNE
Chain of UniProt P41247 (P41247 whole entry, looked up): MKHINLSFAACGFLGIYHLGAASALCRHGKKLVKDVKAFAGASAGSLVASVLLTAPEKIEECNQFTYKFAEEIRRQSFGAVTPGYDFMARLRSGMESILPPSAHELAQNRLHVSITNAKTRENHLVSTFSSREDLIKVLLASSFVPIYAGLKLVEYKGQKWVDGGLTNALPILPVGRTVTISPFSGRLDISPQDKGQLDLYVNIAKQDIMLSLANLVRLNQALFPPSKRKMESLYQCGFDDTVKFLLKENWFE
Chain of UniProt Q86T03 (Q86T03 whole entry, looked up): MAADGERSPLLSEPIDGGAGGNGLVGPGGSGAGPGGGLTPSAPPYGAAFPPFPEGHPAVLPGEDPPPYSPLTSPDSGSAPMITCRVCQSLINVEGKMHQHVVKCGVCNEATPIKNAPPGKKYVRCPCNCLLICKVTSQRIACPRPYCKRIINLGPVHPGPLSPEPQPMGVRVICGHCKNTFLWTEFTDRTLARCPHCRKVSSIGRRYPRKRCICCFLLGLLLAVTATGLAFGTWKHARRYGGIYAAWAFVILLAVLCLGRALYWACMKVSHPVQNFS
Chain of UniProt P50336 (P50336 whole entry, looked up): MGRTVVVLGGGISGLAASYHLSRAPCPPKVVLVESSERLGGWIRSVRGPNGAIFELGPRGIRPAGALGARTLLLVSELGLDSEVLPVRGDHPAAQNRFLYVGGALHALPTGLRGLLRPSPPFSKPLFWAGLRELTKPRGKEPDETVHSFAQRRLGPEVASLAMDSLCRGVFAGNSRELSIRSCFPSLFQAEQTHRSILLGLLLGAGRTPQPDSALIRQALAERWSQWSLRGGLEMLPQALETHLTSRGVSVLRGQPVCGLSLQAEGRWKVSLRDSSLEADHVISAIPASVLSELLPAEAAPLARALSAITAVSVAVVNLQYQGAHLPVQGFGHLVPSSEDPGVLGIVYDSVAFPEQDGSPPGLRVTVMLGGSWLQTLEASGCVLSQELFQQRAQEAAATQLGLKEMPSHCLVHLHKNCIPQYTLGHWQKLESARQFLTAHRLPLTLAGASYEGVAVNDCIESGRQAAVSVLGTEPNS
Chain of UniProt Q2TAL8 (Q2TAL8 whole entry, looked up): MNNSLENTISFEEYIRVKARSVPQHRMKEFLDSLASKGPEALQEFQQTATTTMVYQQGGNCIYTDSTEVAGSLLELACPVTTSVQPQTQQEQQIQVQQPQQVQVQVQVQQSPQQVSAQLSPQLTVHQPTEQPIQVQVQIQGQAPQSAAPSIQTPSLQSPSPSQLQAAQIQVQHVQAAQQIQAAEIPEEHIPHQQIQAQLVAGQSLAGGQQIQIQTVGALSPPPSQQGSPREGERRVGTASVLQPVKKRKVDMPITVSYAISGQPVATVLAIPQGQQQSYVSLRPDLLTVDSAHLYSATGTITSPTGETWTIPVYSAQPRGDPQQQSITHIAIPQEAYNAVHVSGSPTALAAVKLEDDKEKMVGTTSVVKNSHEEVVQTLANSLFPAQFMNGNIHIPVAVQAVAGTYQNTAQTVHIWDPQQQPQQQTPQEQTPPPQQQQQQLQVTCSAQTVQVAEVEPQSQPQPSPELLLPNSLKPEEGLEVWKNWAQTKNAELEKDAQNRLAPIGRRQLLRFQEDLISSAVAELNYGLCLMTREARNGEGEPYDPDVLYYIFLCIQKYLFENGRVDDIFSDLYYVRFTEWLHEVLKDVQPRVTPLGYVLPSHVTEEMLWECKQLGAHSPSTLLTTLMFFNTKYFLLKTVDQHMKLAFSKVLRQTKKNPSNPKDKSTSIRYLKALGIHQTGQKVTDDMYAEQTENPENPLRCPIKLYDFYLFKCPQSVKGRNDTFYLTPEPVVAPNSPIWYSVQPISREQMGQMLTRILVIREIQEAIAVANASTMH

As for PSMD7 (UniProt P51665), the log2 fold change in [1] was -0.059; with filanesib, 0.054; with zotarolimus, -0.014; with idasanutlin it was 0.01; with alisertib, -0.032; in assay [2] it was -0.027. The log2 fold change in the assay with gefitinib was -0.049; in [3] it was -0.022; with lapatinib, 0.089; with pictilisib, -0.078.

On to PTTG1 (UniProt O95997), for which the log2 fold change is 0.011 in assay [1]; 0.052 with filanesib; -0.077 with zotarolimus; -0.011 in the assay with idasanutlin; -0.022 in the assay with alisertib; -0.156 in assay [2]. The log2 fold change was -0.048 with gefitinib, -0.058 in assay [3], -0.013 with lapatinib and -0.07 with pictilisib.

In the case of QRICH1 (UniProt Q2TAL8), the log2 fold change is 0.015 in assay [1]; 0.004 with filanesib; -0.022 in the assay with zotarolimus; -0.072 with idasanutlin; 0.071 with alisertib; 0.08 in [2]. The values for the log2 fold change (with gefitinib; in [3]; in the assay with lapatinib) were 0.137, 0.032 and 0.011, respectively.

For PCYT1B (UniProt Q9Y5K3), the log2 fold change was 0.005 in assay [1]; 0.026 with filanesib; 0 in the assay with zotarolimus; -0.029 in the assay with idasanutlin; -0.156 with alisertib; 0.131 in assay [2]. For the same target, the log2 fold change in the assay with gefitinib was -0.051; in assay [3] it was 0.018; with lapatinib, -0.019; in the assay with pictilisib, -0.12.

Take PRPF38A (UniProt Q8NAV1): the log2 fold change in assay [1] is -0.113; with filanesib it was 0.046; with zotarolimus, -0.014; with idasanutlin, 0.035; in the assay with alisertib it was -0.033; in assay [2], 0.041. Besides, the log2 fold change in the assay with gefitinib was 0.009; in assay [3] it was 0.002; with lapatinib, -0.035; with pictilisib, 0.085.

In the case of PHAX (UniProt Q9H814), the log2 fold change is -0.01 in assay [1]; 0.045 with filanesib; 0.004 with zotarolimus; 0.018 with idasanutlin; -0.057 with alisertib; -0.09 in assay [2]. Moreover, the log2 fold change in the assay with gefitinib is 0.007; in [3] it was 0.032; with lapatinib, 0.039; with pictilisib, 0.002.

In the case of PSMD6 (UniProt Q15008), the log2 fold change was -0.02 in assay [1]; 0.042 in the assay with filanesib; 0.017 in the assay with zotarolimus; -0.013 with idasanutlin; -0.091 in the assay with alisertib; -0.062 in assay [2]. For the same target, the log2 fold change with gefitinib was -0.021; in assay [3], -0.045; with lapatinib it was 0.102; in the assay with pictilisib it was -0.036.

As for PIP4P1 isoform 2 (UniProt Q86T03), the log2 fold change in [1] is 0.089; in the assay with filanesib it was -0.32 (active); with zotarolimus, 0.004; with idasanutlin it was 0.002; in the assay with alisertib, 0.032; in [2] it was -0.072. The log2 fold change with gefitinib is -0.018; in [3], -0.058; with lapatinib, 0.06; with pictilisib, -0.061.

Take PPOX (UniProt P50336): the log2 fold change in assay [1] was 0.324; with filanesib, -0.226; in the assay with zotarolimus it was 0.352; with idasanutlin it was 0.574 (active); with alisertib, 0.033; in assay [2], -0.178. The log2 fold change with gefitinib is 0.116; in assay [3], 0.021; with lapatinib it was 0.471; in the assay with pictilisib, 0.475.

In the case of PNPLA4 (UniProt P41247), the log2 fold change in [1] is 0.041; with filanesib, -0.184; with zotarolimus it was -0.142; with idasanutlin, 0.003; in the assay with alisertib it was 0.026; in [2] it was -0.133. Also, the log2 fold change with gefitinib was 0.015; in assay [3], 0.113; with lapatinib, -0.049.

Turning to PRKCA (UniProt P17252), the log2 fold change in assay [1] was -0.005; with filanesib, -0.066; with zotarolimus, 0.008; with idasanutlin, 0.01; in the assay with alisertib, -0.019; in assay [2], 0.057. The log2 fold change with gefitinib is -0.002; in [3], 0.017; with lapatinib, -0.027; with pictilisib, 0.055.

Turning to PAK4 (UniProt O96013), the log2 fold change in [1] was -0.106; with filanesib, 0.068; in the assay with zotarolimus it was 0.03; in the assay with idasanutlin, -0.021; with alisertib, 0.153; in [2], 0.195. Further, the log2 fold change in the assay with gefitinib is 0; in [3], 0.075; with lapatinib it was -0.047; with pictilisib, 0.072.

As for PIKFYVE (UniProt Q9Y2I7), the log2 fold change in assay [1] was 0.03; with filanesib, -0.036; with zotarolimus it was -0.074; in the assay with idasanutlin, -0.096; in the assay with alisertib, 0.016; in assay [2] it was -0.037. In addition, the log2 fold change with gefitinib was -0.308; in assay [3], -0.044; with lapatinib, -0.098; in the assay with pictilisib, -0.047.

Take PRKAA1 isoform 2 (UniProt Q13131): the log2 fold change in [1] was 0.029; in the assay with filanesib, -0.043; with zotarolimus, -0.007; in the assay with idasanutlin it was 0.013; in the assay with alisertib it was -0.047; in assay [2] it was -0.014. Besides, the log2 fold change was 0.004 in the assay with gefitinib, 0.016 in assay [3], -0.008 with lapatinib and -0.03 with pictilisib.

With PDIK1L (UniProt Q8N165), the log2 fold change in [1] is -0.014; in the assay with filanesib, 0.112; in the assay with zotarolimus it was -0.059; with idasanutlin, 0.001; with alisertib it was 0.099; in [2], -0.127. Also, the log2 fold change in the assay with gefitinib was 0.012; in [3] it was 0.092; in the assay with lapatinib it was 0.086.
